Records with an inconclusive call do not appear. Activity calls are given as the source filed them. Calls follow the shape of the dose curve; as a rule, active = well fitted inhibition curve with a large enough effect in the repeat runs; inconclusive = weak or mixed curves; inactive = flat fitted curve, though single readings scatter.
Molecular target: Luciferin 4-monooxygenase (Photinus pyralis) (UniProt P08659)
Assay: qHTS assay to identify small molecule inhibitors of firefly luciferase (AID 1224835); also: nearly all actives have a fitted effect of over 25% in size
Settings: purified P. pyralis luciferase, luminescence inhibition; series mostly up to 115 µM; activity change, negative = inhibition: at the top concentration
Excerpt: U.S. Tox21 Program National Center for Advancing Translational Sciences [NCATS] NIH Chemical Genomics Center [NCGC] U.S. Environmental Protection Agency [EPA] National Institutes of Environmental Health Sciences [NIEHS] National Toxicology Program [NTP] U.S. Food and Drug Administration [FDA] Tox21 Assay Overview: Firefly (Photinus pyralis) luciferase is one of the most commonly used transcriptional reporters. Firefly luciferase reporter-gene assays are generally considered one of the most sensitive assay types (Wood, 1995; Wood, 1998). However, it was initially observed, in 1991, by Thompson et al., that compounds that resemble the substrates of firefly luciferase (FLuc) can act as competitive inhibitors of the enzyme, and that these compounds, upon interaction with luciferase in the cell, can actually stabilize the protein and increase its half-life. Previous profiling work by other groups to determine the prevalence of compounds that affect FLuc enzymatic activity (PubChem AID 411) identified that ~3% of the MLSMR library (then at ~72K) inhibited FLuc. […] Thus the Tox21 10K library is profiled for activity against FLuc using a biochemical assay of purified FLuc and KM concentrations of FLuc substrates (D-luciferin and ATP).
These assay plates were then treated with 23nL of compound or DMSO using a Kalypsys pin tool, which allows for delivery of a 6-point interplate titration of each compound to the assay plate (quantitative HTS.) 1 uL of firefly luciferase mix (containing 50 mM Tris acetate, pH 7.6, 0.04 uM P. pyralis luciferase, 0.01% Tween, 0.05% BSA and dH2O) was then delivered by FRD to each well. Luciferase activity was then measured using a ViewLux CCD imager.
% is scaled to controls: 0 for no effect and ±100 for the full control effect; potency is read from the fitted curve at half-maximal effect.

Luciferin 4-monooxygenase (Photinus pyralis), sequence (P08659 whole entry, looked up): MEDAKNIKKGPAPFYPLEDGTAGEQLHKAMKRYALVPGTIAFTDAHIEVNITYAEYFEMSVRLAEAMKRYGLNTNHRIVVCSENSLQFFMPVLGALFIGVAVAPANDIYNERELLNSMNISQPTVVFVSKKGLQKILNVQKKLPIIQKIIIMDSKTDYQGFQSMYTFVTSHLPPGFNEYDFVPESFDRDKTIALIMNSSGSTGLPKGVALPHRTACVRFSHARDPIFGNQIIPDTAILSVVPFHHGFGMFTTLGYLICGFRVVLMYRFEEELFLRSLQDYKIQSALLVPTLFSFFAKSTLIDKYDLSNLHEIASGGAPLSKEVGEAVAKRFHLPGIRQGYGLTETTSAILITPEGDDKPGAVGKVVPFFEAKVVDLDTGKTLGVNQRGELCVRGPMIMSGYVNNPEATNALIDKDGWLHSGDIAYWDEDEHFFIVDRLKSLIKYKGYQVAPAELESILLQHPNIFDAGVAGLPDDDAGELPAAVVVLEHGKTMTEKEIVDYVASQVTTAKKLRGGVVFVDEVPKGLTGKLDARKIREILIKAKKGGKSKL

| SMILES | activity change, negative = inhibition | Potency |
| --- | --- | --- |
| CC1(C)C(=O)NC(=O)N1CO | 2.92% (inactive) |  |
| O=[N+]([O-])c1ccccc1CCO | -0.118% (inactive) |  |
| CCCCCCCCCCCCCCCCN | -3.37% [at 52.9 µM] (inactive) |  |
| C=C[Si]1(C)O[Si](C)(C=C)O[Si](C)(C=C)O[Si](C)(C=C)O1 (stereo not given) | 2.19% (inactive) |  |
| Cc1c(-c2cccnc2)c2ccccc2n1CCCCC(=O)O |  | 39.9 µM (active) |
| CCCCOC(=O)CC#N | 1.14% (inactive) |  |
| CC(COc1ccccc1)NC(C)C(O)c1ccc(O)cc1 (stereo not given) | 1.4% [at 52.9 µM] (inactive) |  |
| CC(=O)Oc1cccc2c1C(=O)c1c(OC(C)=O)cc(C(=O)O)cc1C2=O | 2.49% [at 52.9 µM] (inactive) |  |
| C[Si](C)(C)O[Si](C)(C)O[Si](C)(C)C | 3.2% (inactive) |  |
| O=C(OCCOCCOCCOC(=O)c1ccccc1)c1ccccc1 | -1.81% (inactive) |  |
| O=C(O)c1ccccc1-n1cc(C(=O)O)c(=O)c2cc(Nc3c(F)cc(F)cc3Cl)c(Cl)cc21 | 2.45% (inactive) |  |
| CCc1ccc(C(=O)C(C)CN2CCCCC2)cc1 (stereo not given) | -0.927% [at 52.9 µM] (inactive) |  |
| O=C(OC1C[C@H]2CC[C@@H](C1)[N+]21CCCC1)C(O)(c1ccccc1)c1ccccc1 (stereo not given in full) | 4.27% [at 52.9 µM] (inactive) |  |
| Cc1ccc2c(Cl)cc(Cl)c(O)c2n1 | 3.09% [at 52.9 µM] (inactive) |  |
| C1=COCCC1 | -0.644% (inactive) |  |
| NCCOCCOCCN | 3.36% (inactive) |  |
| O=C(Cl)c1ccc(F)c(Cl)c1 | -9.65% (inactive) |  |
| O=Cc1ccc(Cl)c([N+](=O)[O-])c1 | -0.356% (inactive) |  |
| O=C(O)COCC(=O)O | 5.42% (inactive) |  |
| FC(F)(Cl)C(F)(Cl)Cl | 1.4% (inactive) |  |

| SMILES | activity change, negative = inhibition | Potency |
| --- | --- | --- |
| CC(C)(O)C(=O)O | 3.8% (inactive) |  |
| C=CCCC | -1.01% (inactive) |  |
| C/C(=C\C(C)CC(C)CC(C)C)C1CC(=O)OC1=O (stereo not given) |  | 89.4 µM (active) |
| Oc1ccc(Oc2ccccc2)cc1 | 0.62% (inactive) |  |
| CCCCCC1CCC(=O)O1 (stereo not given) | 6.62% (inactive) |  |
| Nc1ccc(F)cc1F | 0.489% (inactive) |  |
| SCCOCCOCCS | 1.72% (inactive) |  |
| Nc1cccc2c(=O)[nH][nH]c(=O)c12 | 0.194% (inactive) |  |
| CCC(=O)O[C@]1(C(=O)COC)[C@@H](C)C[C@H]2[C@@H]3CCC4=CC(=O)C=C[C@]4(C)C3(F)[C@@H](O)C[C@@]21C (stereo not given in full) | 3.5% [at 52.9 µM] (inactive) |  |
| Cc1c(N=C=O)cccc1N=C=O | 0.898% (inactive) |  |
| CC(=O)c1ccc(Cl)c(Cl)c1Cl | -0.367% (inactive) |  |
| O=C(O)c1ccc2cc(O)ccc2c1 |  | 62.4 µM (active) |
| Nc1nc(Cl)nc2c1ncn2[C@H]1C[C@H](O)[C@@H](CO)O1 | 1.18% (inactive) |  |
| CCOCCn1c(N2CCCN(C)CC2)nc2ccccc21 | 2.13% [at 52.9 µM] (inactive) |  |
| O=C1OC(=O)C2CC=CCC12 (stereo not given) | 4.14% (inactive) |  |
| O=c1[nH]nc(-c2ccc([N+](=O)[O-])o2)o1 | 0.0567% (inactive) |  |
| CC1(COc2ccc(CC3SC(=O)NC3=O)cc2)CCCCC1 (stereo not given) |  | 27.5 µM (active) |
| CCCc1ccc(OC)cc1 | -4.98% (inactive) |  |
| O=C(OCCCCCOC(=O)c1ccccc1)c1ccccc1 | 1.25% (inactive) |  |
| CCCCCCCCCCCCCCCCC(=O)O | 3.13% [at 52.9 µM] (inactive) |  |
